# According to the supplement of paper PMC10338343:
# ± gives the standard deviation.
# System: MILI (PIWIL2) piRISC loaded with L1MC piRNA (26 nt)
# Assay: pre-steady-state target cleavage rate (min^-1); guide: L1MC piRNA 5'p-UAACUAAAUACUAUGCAAGCUGUAGG; MIWI and MILI are mouse PIWI proteins and EfPiwi is from a freshwater sponge; tags in brackets are library labels; higher = faster piRNA-guided slicing of the target
# Conditions: auxiliary factor: 500 nM mouse GTSF1
# Method in brief: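 The pre-steady-state cleavage rate was calculated from a burst-and-steady-state fit. Data came from Cleave-'n-Seq, in which […] transcribed, DNA-blocked target RNA library was mixed with 1 nM active affinity-purified piRISC carrying one synthetic guide, with or without 500 nM GTSF1 partner protein, in HEPES–potassium acetate buffer at 33 °C for 0–8 or 0–960 min. Uncleaved targets were sequenced and normalised to depth and to weakly complementary targets, three trials were pooled, and k3 was capped at 0.0001 min^-1.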
# 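Note: 1 nM active piRISC with 0.1 nM target library at 33 °C single turnover.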
row,Sequence,pre-steady-state target cleavage rate
1,UCCUGGAUGAGCUUGCAAUGUAUUUAGUUA,0.0269 ± 0.0097
2,UCCUGGAUCUGCUUGCAUAGUAUUAAGUUA,0.204 ± 0.019
3,UCCUGGAUGUGCUAGCAUAGUAUUUUGUUA,0.0587 ± 0.011
4,UCCUGGAUGUCGUUGCAUAGUAAUUUGUUA,0.00776 ± 0.005
5,UCCUGGAUGAGGUUGCAUAGUAUUAAGUUA,0.0422 ± 0.018
6,UCCUGGAUGUCCUUGCAUUGUAUUUAGUUA,0.0543 ± 0.012
7,UCCUGGAUGUCGUUGCAUAGUAUAAAGUUA,0.0728 ± 0.018
8,UCCUGGAUGUCGUUGGCAUAGUAUUUAGUUA,0.0621 ± 0.015
9,UCCUGGUACAGCUUGCAUAUGUAUUUAGUUA,0.00566 ± 0.0049
10,UCCUGGAUGUGCUUGCAUAGUAAUUAGUUA,0.095 ± 0.013
11,UCCUGGAUGUCGAUGCUUAGUAUUUAGUUA,0.019 ± 0.0053
12,UCCUGGAUGUCCUUGCAUACUUUUUAGUUA,0.00626 ± 0.004
13,UCCUGGAUGUGCAUGCAUAGUAAUUAGUUA,0.0501 ± 0.008
14,UCCUGGAACAGCUGUGCAUAGUAUUUAGUUA,0.206 ± 0.015
15,UCCUGGAUGUCGUUGCAUAGUAAAUAGUUA,0.0599 ± 0.019
16,UCCUGGAUGUCGUUGUAUAGUAUUUAGUUA,0.151 ± 0.017

# Same assay, conditions: auxiliary factor: none (no GTSF1)
row,Sequence,pre-steady-state target cleavage rate
1,UCCUGGAUGUCGAUGCCUAGUAUUUAGUUA,0.00351 ± 0.0023
2,UCCUGGAUGUCGAUGCAUAGUAUUUAGUAA,0.00268 ± 0.0024
3,UCCUGGAUCAGCUUGCAUAGUAUUUACUUA,0.00403 ± 0.0024
4,UCCUGCUACAGCUUGCAUUGUAUUUACUUA,0.00348 ± 0.0023
5,UCCUGGAUGUCGAUGCAAAGUAUUUAGUUA,0.0036 ± 0.0027
6,UCCUGGAUGUCGUAGCAUAGUAUUUAGUUA,0.00344 ± 0.0024
7,UCCUGGAUGUCCUUGCAUAGUAAUAAGUUA,0.00284 ± 0.0025
8,UCCUGGAUGUCGAACCCAUAGUAUUUAGUUA,0.00424 ± 0.0023
9,UCCUGGAUGUCGUUGCAUAGUAUUUUAGUUA,0.00632 ± 0.0029
10,UCCUGGAACAGCUUGCAAUGUAUUUAGUAA,0.00326 ± 0.0026
11,UCCUGGAUGUCGAUGCAUAGUAAUUUAGUUA,0.00496 ± 0.0023
12,UCCUGCUACAGCAUGCAUAGUUUUUAGUUA,0.00396 ± 0.0036
13,UCCUGGAACAGCUUGACAUAGUAUUUAGUUA,0.00586 ± 0.0022
14,UCCUGGUAGAGCUUGCUUAGUAUUUAGUUA,0.00793 ± 0.0029
15,UCCUGGUACAGCUAGCAUAGUUUUUAGUUA,0.00928 ± 0.0026
16,UCCUGGUACAGCUUGGUAAGUAUUUAGUUA,0.00809 ± 0.0033
17,UCCUGGUACAGCUUGCAUAGUAUUAUAGUUA,0.00483 ± 0.003
18,UCCUCCUACAGCUUGCAUAGUAUUUAGUAA,0.00585 ± 0.0026
19,UCCUGGAUGUCCUUGGAUAGUAUAUAGUUA,0.0038 ± 0.0025
20,UCCUGGAUGUCCUUGCAAAGUAUAUAGUUA,0.00539 ± 0.002

row,Sequence,pre-steady-state target cleavage rate
1,UCCUGGAUGUCCUUGCAUAGUAUUGUAGUUA,0.0041 ± 0.003
2,UCCUGGAUGUCGUUGCAAAGUAUAUAGUUA,0.00471 ± 0.0027
3,UCCUGCUACAGCUUGCAAUCUAUUUAGUUA,0.00243 ± 0.0019
4,UCCUGGAUGUGCUUGCAAAGUAUUUACUUA,0.00362 ± 0.0028
5,UCCUGGAUGAGCUUGCAAUGUAUUUAGUUA,0.00445 ± 0.0026
6,UCCUGGAUCUGCUUGCAUAGUAUUAAGUUA,0.00478 ± 0.0026
7,UCCUGGAUGUGCUAGCAUAGUAUUUUGUUA,0.00334 ± 0.0025
8,UCCUGGAUGUCGUUGCAUAGUAAUUUGUUA,0.00315 ± 0.0027
9,UCCUGGAUGAGGUUGCAUAGUAUUAAGUUA,0.00493 ± 0.0031
10,UCCUGGAUGUCCUUGCAUUGUAUUUAGUUA,0.00683 ± 0.002
11,UCCUGGAUGUCGUUGCAUAGUAUAAAGUUA,0.00407 ± 0.0022
12,UCCUGGAUGUCGUUGGCAUAGUAUUUAGUUA,0.0049 ± 0.003
13,UCCUGGUACAGCUUGCAUAUGUAUUUAGUUA,0.00451 ± 0.0033
14,UCCUGGAUGUGCUUGCAUAGUAAUUAGUUA,0.00684 ± 0.0024
15,UCCUGGAUGUCGAUGCUUAGUAUUUAGUUA,0.00602 ± 0.0019
16,UCCUGGAUGUCCUUGCAUACUUUUUAGUUA,0.0024 ± 0.0022
17,UCCUGGAUGUGCAUGCAUAGUAAUUAGUUA,0.00833 ± 0.002
18,UCCUGGAACAGCUGUGCAUAGUAUUUAGUUA,0.00954 ± 0.0024
19,UCCUGGAUGUCGUUGCAUAGUAAAUAGUUA,0.00437 ± 0.0023
20,UCCUGGAUGUCGUUGUAUAGUAUUUAGUUA,0.0105 ± 0.0023
